In all, about 16,000 compounds went through this assay and about 5,800 (36%) were called active. About 23% were inconclusive and are not listed. Some of the results follow. Unmarked numbers belong to inactive results. Calls follow the shape of the dose curve; as a rule, active = well fitted curve in the direction sought with a large enough effect; inconclusive = small, poorly fitted or top-dose-only effect, or effect the other way; inactive = no such curve, though single readings can be large or run the other way.
The compounds below were run against Cytochrome P450 2C19 (Homo sapiens) (UniProt P33261) (assay: Cytochrome panel assay with activity outcomes). Settings: recombinant CYP, pro-luciferin dealkylation, luminescence, p450-cyp2c19; series mostly up to 57.1 µM.
Cytochrome P450 2C19 (Homo sapiens), sequence (P33261 whole entry, looked up): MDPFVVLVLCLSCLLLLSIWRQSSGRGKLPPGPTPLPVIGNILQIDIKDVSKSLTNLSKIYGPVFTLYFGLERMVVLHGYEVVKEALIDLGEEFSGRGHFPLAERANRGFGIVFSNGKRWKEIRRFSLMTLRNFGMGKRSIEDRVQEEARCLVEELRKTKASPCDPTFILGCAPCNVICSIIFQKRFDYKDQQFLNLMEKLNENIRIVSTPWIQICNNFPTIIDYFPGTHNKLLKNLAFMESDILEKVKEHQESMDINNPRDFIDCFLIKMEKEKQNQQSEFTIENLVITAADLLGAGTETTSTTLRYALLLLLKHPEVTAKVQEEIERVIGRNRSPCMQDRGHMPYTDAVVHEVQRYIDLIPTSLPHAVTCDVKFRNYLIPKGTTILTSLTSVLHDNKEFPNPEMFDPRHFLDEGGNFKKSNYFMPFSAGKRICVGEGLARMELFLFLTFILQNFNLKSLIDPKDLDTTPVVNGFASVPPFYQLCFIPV
% is scaled to controls: 0 for no effect and ±100 for the full control effect.

**Q.** Which activity, negative = inhibition does the source give for `C[C@@H]1C[C@H](OC(=O)[C@@H](O)c2ccccc2)CC(C)(C)N1C` here?
**A.** 37.5% [at 25.6 µM]

**Q.** With `Cc1ccccc1-c1nc(N2CCNCC2)c2ccccc2n1` as the compound, how does the AC50 read?
**A.** inactive

**Q.** Which activity, negative = inhibition does the source give for `O=C(O)Cc1c(O)ccc2ccccc12` here?
**A.** 33.5% [at 11.4 µM]

**Q.** How did the AC50 turn out when `c1ccc(C(c2ccccc2)N2CC3(CCNCC3)C2)cc1` was run?
**A.** inactive

**Q.** How did the AC50 turn out when `Cc1nn(Cc2ccc([N+](=O)[O-])cc2)c(=O)n1-c1cccc(F)c1` was run?
**A.** 11.2 µM (active)

**Q.** For `COc1ccc(CNC(=O)c2cnc(C)cn2)cc1`, which AC50 is on record?
**A.** 14.1 µM (active)

**Q.** For `C/C(=N\NC(=O)c1cccc(Cl)c1)c1cccc(NC(=O)C(C)C)c1`, which AC50 is on record?
**A.** inactive

**Q.** How did the AC50 turn out when `O=C(N/N=C/c1ccc(Br)s1)c1ccccc1[N+](=O)[O-]` was run?
**A.** 12.6 µM (active)

**Q.** `CN1CCc2c(c3c(n2C)CCN(C)[C@H]3c2ccccc2F)[C@@H]1c1ccccc1F` was tested. Which AC50 did it give?
**A.** inactive

**Q.** For `CCCCNc1nc(-c2ccccc2)c(C(=O)OCC)cc1C#N`, which AC50 is on record?
**A.** 17.8 µM (active)

**Q.** With `CC(C)(C)c1onc(OCP(=O)(O)O)c1C[C@@H](N)C(=O)O` as the compound, how does the AC50 read?
**A.** inactive

**Q.** `CNC(=O)C(=O)NCCc1ccc(Cl)cc1` was tested. Which AC50 did it give?
**A.** 1.12 µM (active)

**Q.** `c1ccc(Oc2cc(-c3ccccc3)ncn2)cc1` was tested. Which AC50 did it give?
**A.** 2.51 µM (active)

**Q.** For `FC(F)(F)c1cnc(/C=C/Nc2ccccc2Cl)c(Cl)c1`, which AC50 is on record?
**A.** inactive

**Q.** Which AC50 does the source give for `C=CCN(CC=C)CC(O)Cn1c2ccccc2c2ccccc21` (stereo not given) here?
**A.** 0.562 µM (active)

**Q.** With `c1ccc2oc(C3=NCCN3)cc2c1` as the compound, how does the AC50 read?
**A.** inactive

**Q.** Which AC50 does the source give for `O=c1c2ccccc2nnn1CSc1nnc(COc2ccc(Cl)cc2)n1Cc1ccco1` here?
**A.** 14.1 µM (active)

**Q.** With `CC1=N[C@@](C)(COC(=O)[C@]2(C)N[C@](C)(CO)CO2)COC1=O` as the compound, how does the activity, negative = inhibition read?
**A.** 40.4% [at 11.4 µM]

**Q.** `O=C(CSCc1cccc(Br)c1)N/N=C/c1ccc2c(c1)OCO2` was tested. Which AC50 did it give?
**A.** 11.2 µM (active)

**Q.** How did the AC50 turn out when `COC(=O)N1CCC2(CCN(Cc3ccccc3OC)CC2)CC1` was run?
**A.** inactive

**Q.** `CC(=O)Nc1ccc(S(=O)(=O)NCCc2ccc(F)cc2)cc1` was tested. Which AC50 did it give?
**A.** 5.01 µM (active)

**Q.** `CCC[C@H]1C(=O)N2C(N(C)C)=Nc3ccc(C)cc3N2C1=O` was tested. Which activity, negative = inhibition did it give?
**A.** -39.6% [at 25.6 µM]

**Q.** How did the AC50 turn out when `CN(C(=O)CC(NC(=O)c1ccccc1)(c1ccccc1)c1ccccc1)c1ccccc1` was run?
**A.** 11.2 µM (active)

**Q.** `O=C(/C=C\c1ccc(O)c(O)c1)O[C@@H]1C[C@](O)(C(=O)O)C[C@@H](O)[C@@H]1O` was tested. Which activity, negative = inhibition did it give?
**A.** 5.78% [at 25.6 µM]

**Q.** With `C[C@H](NCCc1ccc(O)cc1)[C@@H](O)c1ccc(O)cc1` as the compound, how does the AC50 read?
**A.** inactive

From PubChem BioAssay AID1851 (National Center for Advancing Translational Sciences (NCATS), 2009)
